Inconclusive results are not listed. Unmarked numbers belong to inactive results. Active and inactive are the calls of the source. The call rests on the fitted dose curve; in most records, active means well fitted inhibition curve with a large enough effect in the signal ratio in the repeat runs (not every such curve was filed as active); inconclusive means weak or mixed curves, or effect the other way; inactive means no such curve, though single readings can be large or run the other way; the % refers to the signal ratio.
On the % scale 0 is the no-effect control and ±100 the full control effect; potency means the concentration at half of the fitted maximal effect.

Sequence of Peroxisome proliferator-activated receptor delta (Homo sapiens) (Q03181 whole entry, looked up): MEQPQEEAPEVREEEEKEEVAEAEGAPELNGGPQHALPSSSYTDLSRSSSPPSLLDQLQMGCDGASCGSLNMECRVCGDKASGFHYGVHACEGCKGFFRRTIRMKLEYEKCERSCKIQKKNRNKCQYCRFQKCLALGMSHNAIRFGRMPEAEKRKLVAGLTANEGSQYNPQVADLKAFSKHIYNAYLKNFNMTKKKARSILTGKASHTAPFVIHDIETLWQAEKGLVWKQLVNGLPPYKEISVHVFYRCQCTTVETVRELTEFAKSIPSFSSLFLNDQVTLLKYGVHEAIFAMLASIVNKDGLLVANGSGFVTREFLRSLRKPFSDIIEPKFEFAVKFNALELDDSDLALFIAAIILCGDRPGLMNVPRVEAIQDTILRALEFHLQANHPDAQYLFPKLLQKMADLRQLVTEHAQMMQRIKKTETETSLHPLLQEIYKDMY

The assay deals with Peroxisome proliferator-activated receptor delta (Homo sapiens) (UniProt Q03181). Kind of assay: qHTS assay to identify small molecule antagonists of the peroxisome proliferator-activated receptor delta (PPARd) signaling pathway (AID 743215).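 Further: cells stimulated with agonist L165041 at 300 nM final during compound exposure.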 As to conditions: HEK293H PPARd-UAS-bla, beta-lactamase FRET ratio, antagonist, 17 h; series mostly up to 62 µM; ratio activity, negative = inhibition: at the top concentration. The source says:
U.S. Tox21 Program National Center for Advancing Translational Sciences [NCATS] NIH Chemical Genomics Center [NCGC] U.S. Environmental Protection Agency [EPA] National Institutes of Environmental Health Sciences [NIEHS] National Toxicology Program [NTP] U.S. Food and Drug Administration [FDA] Tox21 Assay Overview: The peroxisome proliferator-activated receptors (PPARs) are lipid-activated transcription factors of the nuclear receptor superfamily with three distinct subtypes namely PPAR alpha, PPAR delta (PPARd) and PPAR gamma. All these subtypes heterodimerizes with Retinoid X receptor (RXR) and have different physiological functions. […] To identify the compounds that inhibit PPAR-delta signaling, GeneBLAzer PPAR delta UAS-bla HEK293H cell line (Invitrogen, Carlsbad, CA, USA) containing a beta-lactamase reporter gene under the control of an Upstream Activator Sequence (UAS) was used to screen the Tox21 compound library.
Tox21 Assay Protocol Summary: PPARd-bla cells were dispensed at 3000 cells/5uL/well in 1536-well black wall/clear bottom plates using a Multidrop Combi (Thermo Fisher Scientific, Waltham, MA) dispenser. After the assay plates were incubated at 37 C and 5% CO2 for 5 h, 23 nL of compounds dissolved in DMSO, positive controls or DMSO only was transferred to the assay plate by a Pintool station (Kalypsys, San Diego, CA), followed by addition of 1ul L165041 (300 nM, final concentration in the wells). The assay plates were incubated at 37 C for 17 h, and then 1 uL of LiveBLAzerTM B/G FRET substrate was added using a Bioraptr Flying Reagent Dispenser (FRD) workstation (Beckman Coulter, Indianapolis, IN, USA). The assay plates were incubated at room temperature for 2 h and fluorescence intensity was measured by an Envision plate reader (PerkinElmer, Shelton, CT).
Background: Quantitative high-throughput screening tests each substance at several concentrations.
`CCOC(=O)/C=C/C(=O)O`: the “ratio activity, negative = inhibition” value is 1.56%.

Consider `NC(=O)N(O)[C@@H]1C=C[C@H](Oc2cccc(Oc3ccc(F)cc3)c2)C1`, for which the “ratio activity, negative = inhibition” value was 14.9%.

Regarding `CN1Cc2cc(C(=O)N3CCC(C4CCNCC4)CC3)ccc2N[C@@H](CC(=O)O)C1=O`, the “ratio activity, negative = inhibition” value is 2.42%.

For `Nc1nccs1`, the “ratio activity, negative = inhibition” value is -0.191%.

As for `CC(C)CCCCCCOC(=O)CCCCC(=O)OCCCCCCC(C)C`, the “ratio activity, negative = inhibition” value was -9.23%.

For `CC(C)OCC1CO1` (stereo not given), the “ratio activity, negative = inhibition” value was -11.8%.

Turning to `C[Si](NC1CCCCC1)(NC1CCCCC1)NC1CCCCC1`, the “ratio activity, negative = inhibition” value was 2.96%.

Turning to `[O]=[Bi]`, the ratio activity, negative = inhibition was 3.78% [at 6.26 µM].

Consider `CCCCOC(=O)CCS`, for which the “ratio activity, negative = inhibition” value was 5.2%.

Consider `CCCCC(=O)O[C@]1(C(=O)CO)[C@@H](C)C[C@H]2[C@@H]3CCC4=CC(=O)C=C[C@]4(C)[C@@]3(F)[C@@H](O)C[C@@]21C`, for which the “ratio activity, negative = inhibition” value was 4.78%.

In the case of `CCC(C)=O`, the “ratio activity, negative = inhibition” value is 1.91%.

With `Oc1cc(O)c(Cl)cc1Cl`, the “ratio activity, negative = inhibition” value is -6.46% [at 80.4 µM].

Consider `Nc1ccc(Cl)cc1[N+](=O)[O-]`, for which the “ratio activity, negative = inhibition” value is 0.127%.

As to `CN(C(=O)C(Cl)Cl)c1ccc(OC(=O)c2ccco2)cc1`, the “ratio activity, negative = inhibition” value is 1.1%.

In the case of `COc1cc2[nH]c(=O)[nH]c(=O)c2cc1OC`, the “ratio activity, negative = inhibition” value was 4.93%.

For `COC(OC)(C(=O)c1ccccc1)c1ccccc1`, the “ratio activity, negative = inhibition” value is -17.8%.

Take `CC(C)(C)C(=O)C(Oc1ccc(Cl)cc1)n1ccnc1` (stereo not given): the “ratio activity, negative = inhibition” value is -11.9%.

Take `CC(C)(C)C(=O)O`: the “ratio activity, negative = inhibition” value was -3.92% [at 80.4 µM].

For `CC(C)CCCCCOC(=O)CCCCC(=O)OCCCCCC(C)C`, the “ratio activity, negative = inhibition” value was -12.1%.

Regarding `O=C(O)c1ccc(CO)o1`, the “ratio activity, negative = inhibition” value is 5.96% [at 80.4 µM].

As for `CCCCC(=O)O[C@]1(C(=O)CO)CC[C@H]2[C@@H]3CCC4=CC(=O)CC[C@]4(C)[C@H]3[C@@H](O)C[C@@]21C`, the “ratio activity, negative = inhibition” value is 21.1%.

In the case of `NC(=O)Nc1ccc(Cl)c(Cl)c1`, the “ratio activity, negative = inhibition” value is -24.2%.

With `CC(C)C(=O)O`, the “ratio activity, negative = inhibition” value is 0.924%.

As for `O=C(O)C(Cc1cc(I)c(O)c(I)c1)c1ccccc1` (stereo not given), the “ratio activity, negative = inhibition” value is 1.26%.

For the molecule `CCC1(C)CC(=O)NC1=O` (stereo not given), the “ratio activity, negative = inhibition” value was 2.3%.

With `O=C(/C=C/c1ccccc1)OCCCc1ccccc1`, the “ratio activity, negative = inhibition” value is -3.26%.

As for `N#C/C(=C1\SCC(c2ccccc2Cl)S1)n1ccnc1` (stereo not given), the “ratio activity, negative = inhibition” value was -0.983%.

On to `CCCCN(CCCC)C(=S)SSC(=S)N(CCCC)CCCC`, for which the Potency was 21.7 µM (active).

Consider `CCOC(=O)c1ccccc1OC`, for which the “ratio activity, negative = inhibition” value is 3.93%.

As to `C=CC(C)(C)CC(=O)OC`, the “ratio activity, negative = inhibition” value is 0.128% [at 80.4 µM].

With `O=C(CCCN1CCC(O)(c2ccc(Br)cc2)CC1)c1ccc(F)cc1`, the “ratio activity, negative = inhibition” value is 11.7%.

Take `CC1C2CC(CC2C2CCCC(O)C2)C1(C)C` (stereo not given): the “ratio activity, negative = inhibition” value was -17.7%.

For `COCC(O)CO` (stereo not given), the “ratio activity, negative = inhibition” value was 1.66% [at 80.4 µM].

In the case of `C[C@]12CCC(=O)C=C1C=C[C@@H]1[C@@H]2CC[C@@]2(C)[C@H]1CC[C@@]21CCC(=O)O1`, the “ratio activity, negative = inhibition” value is 2.84%.

Consider `O=c1[nH]c2ccc(S(=O)CCN3CCC(Cc4ccc(F)cc4)CC3)cc2o1` (stereo not given), for which the “ratio activity, negative = inhibition” value was 17.5%.

For `CCCCC1C(=O)N(c2ccccc2)N(c2ccc(O)cc2)C1=O` (stereo not given), the “ratio activity, negative = inhibition” value is -1.98%.

As for `C=CCNc1nc(NCC=C)nc(N2CCN(C(c3ccc(F)cc3)c3ccc(F)cc3)CC2)n1`, the “ratio activity, negative = inhibition” value is -4.09%.

`CCC(=O)OC/C=C/c1ccccc1`: the “ratio activity, negative = inhibition” value is 3.64%.

As to `CCCCCC=CCC=CCCCCCCCC(=O)OCC`, the “ratio activity, negative = inhibition” value was -27.7%.

In the case of `CCCCCCCC/C=C\CCCCCCCC(=O)OC`, the “ratio activity, negative = inhibition” value was 2.52%.

The values above are taken from PubChem BioAssay (Tox21).
